# Results published in PubChem BioAssay AID489025 (Southern Research Specialized Biocontainment Screening …, 2010).
# The campaign covered roughly 2,300 compounds. About 790 (34%) were called active. The rule behind the calls is not given here. The list shows a part of the results. Entries with a potency or affinity are not part of this list.
# Test: THP-1 cell cytotoxicity, dose response, cytotoxicity control for non-replicating M. tuberculosis project (AID 489025)
# Conditions: THP-1 cell viability; series mostly up to 40 µM
row,Compound,outcome
1,CCc1c(C)c2ccc(OCC(=O)OC)cc2oc1=O,inactive
2,Cc1cccc2nc(-c3cccnc3)c(NCCC(C)C)n12,inactive
3,CSc1nn(-c2ccc(C(=O)OCC(=O)NC(=O)NC(C)C)cc2)c(=S)s1,inactive
4,CC(=O)Oc1c(-c2ccco2)oc2ccccc2c1=O,inactive
5,O=[N+]([O-])c1ccc2nc(SCc3cn4cc(Cl)ccc4n3)[nH]c2c1,inactive
6,O=c1c2c([N+](=O)[O-])cc([N+](=O)[O-])cc2sn1-c1ccc(Br)cc1,inactive
7,O=C(Oc1cccc([N+](=O)[O-])c1)c1ccc2c(=O)n3c(nc2c1)CCC3,inactive
8,CCOC(=O)COn1c(-c2cccc(Cl)c2)nc2ccc([N+](=O)[O-])cc21,inactive
9,O=c1c2cc(Cl)ccc2nc(-c2ccccc2Cl)n1O,inactive
10,N/C(=N\OC(=O)c1cccc(Br)c1)c1ccc([N+](=O)[O-])cc1,inactive
11,Cc1nc2ccc(Cl)cc2nc(C)/c1=N\O,inactive
12,CC(=O)c1cc2c(ccc3ccccc32)oc1=O,inactive
13,CCOc1ncccc1C(=O)OCC(=O)N1CCc2ccccc21,inactive
14,C=C(C)C1CC=C(C)/C(=N/NC(=O)CNc2ccc(OCC)cc2)C1 (stereo not given),inactive
15,CC(C)OC(=O)c1c2c(n3ccccc13)C(=O)c1ccccc1C2=O,inactive
16,COc1cc(C(=O)ON=C2C=C(C)C(=O)C(C)=C2)cc(OC)c1OC,inactive
17,COc1ccc(CCNc2cc(-c3ccccc3)nc3ncnn23)cc1,inactive
18,Cc1nn2c(NCCN(C)C)c3c(nc2c1-c1ccccc1)CCCC3,inactive
19,COc1cccc(C(=O)OCn2nnc3ccccc3c2=O)c1OC,inactive
20,O=C(OCn1nnc2ccccc2c1=O)c1ccc(Br)o1,inactive
21,Cc1cccc(Cn2ccc(NC(=O)c3ccc4c(c3)OCO4)n2)c1,inactive
22,Cc1ccc(NC(=O)COC(=O)CCc2c[nH]c3ccccc23)cc1[N+](=O)[O-],inactive
23,O=C(NCCC1=CCCCC1)c1ccc(F)cc1,inactive
24,Cc1ccc(NC(=O)COCC(=O)Nc2ccc(C)cc2)cc1,inactive
25,Cc1ccc(NC(=O)CNc2ccc(OC(C)C)cc2)cc1,inactive

row,Compound,outcome
1,COc1ccc(C(=O)C2CCCN(C(=O)c3ccc(CSC)o3)C2)cc1F (stereo not given),inactive
2,CSc1ccc(C(=O)C2CCCN(Cc3cc4ccccc4[nH]3)C2)cc1 (stereo not given),inactive
3,COC(=O)c1ccccc1NC(=O)C1CC(c2ccc(F)cc2)=NO1 (stereo not given),inactive
4,CC(=O)OCCN(C)c1cc(SC(C)C)c2nonc2c1[N+](=O)[O-],inactive
5,CCCNC(=O)COC(=O)c1cc2c(=O)n3ccccc3nc2s1,inactive
6,Cc1csc(=Nc2cccnc2)n1CC1CCCCC1,inactive
7,Cc1ccc2c(CC(=O)OCC(=O)Nc3ccc(Cl)cn3)coc2c1,inactive
8,O=C(Oc1ccccc1)c1cc2ccccc2o1,inactive
9,CCc1ccc(OCCCC(=O)Nc2nccs2)cc1,inactive
10,COc1ccc(NC(=O)CO/N=C2/CCCc3nonc32)c(OC)c1,inactive
11,O=C(Oc1cccc2cccnc12)c1cccc([N+](=O)[O-])c1,inactive
12,O=C(Oc1ccccc1Cl)c1ccc2c(=O)n3c(nc2c1)CCC3,inactive
13,Cc1cc(C(=O)COc2cccc3cccnc23)c(C)n1C,inactive
14,O=C(Oc1cccc2cccnc12)c1cccc(-n2cnnn2)c1,inactive
15,S=c1[nH]c2ccccc2o1,inactive
16,O=C1CC(N2CCN(Cc3ccccc3)CC2)C(=O)N1CCc1ccccc1 (stereo not given),inactive
17,O=C1C=CC(=O)N1N(c1ccccc1)c1ccccc1,inactive
18,Cc1c(C(=O)NNC(=O)c2csc(N3CCOCC3)n2)oc2ccccc12,inactive
19,COC(=O)C1=C(C(=O)OC)C(c2cc(Cl)ccc2O)c2sc(=O)[nH]c2S1 (stereo not given),inactive
20,O=c1oc2ccccc2c2c1nnn2CCO,inactive
21,Cc1ccc(-c2cc(C(F)(F)F)n3nc(C(=O)NCCCn4ccnc4)cc3n2)cc1C,inactive
22,Clc1cccc(-c2ccc(CNCc3ccccn3)o2)c1,inactive
23,c1ccc(-c2nc(NCCCn3ccnc3)c3ccccc3n2)cc1,inactive
24,Clc1ccc(-c2ccc(CNCc3ccccn3)o2)cc1,inactive
25,Fc1ccc(-c2ccc(CNCc3ccccn3)o2)cc1Cl,inactive

row,Compound,outcome
1,O=C(NCCC1=CCCCC1)c1ccc(Br)o1,inactive
2,CC(=O)c1cccc(NC(=O)C2COc3ccccc3O2)c1 (stereo not given),inactive
3,CCCc1cc(=O)n2[nH]c(C)c(-c3ccccc3)c2n1,inactive
4,Cc1ccc(C(=O)CCNc2ccc(Br)cc2)o1,inactive
5,CC(=O)n1cc(/C=C2/N=C(c3ccccc3)OC2=O)c2ccccc21,inactive
6,CCCOC(=O)c1ccc(-c2ccc(C=O)o2)cc1,inactive
7,Cc1cccc(C)c1N1C(=O)CC(N2CCSCC2)C1=O (stereo not given),inactive
8,Cc1ccc(-c2noc(CCC(=O)Nc3cccc(C#N)c3)n2)cc1,inactive
9,O=C(COC(=O)c1cccc([N+](=O)[O-])c1)NCc1cccs1,inactive
10,CCOC(=O)N/N=C\c1ccc([N+](=O)[O-])s1,inactive
11,CCCOC(=O)c1ccc(NC(=O)Cc2cccs2)cc1,inactive
12,COC(=O)N/N=C/c1ccc([N+](=O)[O-])s1,inactive
13,C/C(Cn1nnc([N+](=O)[O-])n1)=N\NC(=O)c1ccncc1,inactive
14,Brc1c(CSc2nncc3ccccc23)nc2ccccn12,inactive
15,CCN(CC)c1ccc2cc(C(=O)NCc3ccc(F)cc3)c(=N)oc2c1,inactive
16,O=c1oc2ccccc2nc1/C=C(\O)c1ccc(Br)cc1,inactive
17,C/C(=N/NC(=O)c1ccco1)c1ccc(Br)s1,inactive
18,CC(C)(C)NCC1(CO)SC(N)=NC1=O (stereo not given),inactive
19,COc1n[nH]c(C(=O)Nc2cc(F)ccc2C)c1[N+](=O)[O-],inactive
20,O=C(C/C=N\OCc1ccc([N+](=O)[O-])cc1)Nc1ccc(F)cc1F,inactive
21,CCc1cc2c3c(c1)C(C)CC(C)(C)N3C(=O)/C2=C1\SC(=O)NC1=O (stereo not given),inactive
22,O=C(COC(=O)COc1ccc(Nc2ccccc2)cc1)NCc1ccco1,inactive
23,COC(=O)CC(=O)N1CCN(c2ccc(Cl)c(Cl)c2)CC1,inactive
24,COc1ccccc1N1CCN(C(=O)c2ccc([N+](=O)[O-])s2)CC1,inactive
25,CC(C)(C)c1ccc(OCCCC(=O)NC2=NCCS2)cc1,inactive
